From PubChem BioAssay (EPA / NIEHS)
“And” between values parts separate entries of the source, which are not always exact repeats. Equal entries are not always repeated. Records with an inconclusive call do not appear. Where a structure was tested more than once in an assay, its records may differ in their call. The source made the active and inactive calls. Rule for the calls, unless noted: active = hit-call score of the fitted dose curve at least 0.9, where 1 is the maximum; inactive = score below 0.9.

Experiments:
[1] = read-out: Monocyte Chemoattractant Protein-1 (MCP1), CCL2 (gene 6347); assay: BSK_SAg_MCP1: BioMAP Diversity Plus: SAg Assay for Monocyte Chemoattractant Protein-1 (MCP1) Biomarker Activity (AID 2283090); conditions: primary human HUVEC with PBMC; actives raise or lower the signal
Method in brief: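 MCP-1 levels in the endothelial–PBMC SAg co-culture were quantified by ELISA at 24 h post-dosing; both increases and decreases versus DMSO scored. Cytotoxicity monitored by SRB total protein in parallel cultures.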

[2] = read-out: E-selectin (Homo sapiens) (UniProt P16581); assay: BSK_SAg_Eselectin: BioMAP Diversity Plus: SAg Assay for Eselectin Biomarker Activity (AID 2283091); conditions: primary human HUVEC with PBMC; actives raise or lower the signal
Method in brief: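 HUVEC co-cultured with PBMC, compound dosed then read at 24 h; E-selectin measured by ELISA. Activity fitted bidirectionally against DMSO as negative control and baseline.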

[3] = read-out: Monokine induced gamma interferon (MIG), CXCL9 (gene 4283); assay: BSK_SAg_MIG: BioMAP Diversity Plus: SAg Assay for Monokine induced gamma interferon (MIG) Biomarker Activity (AID 2283092); conditions: primary human HUVEC with PBMC; actives raise or lower the signal
Method in brief: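 Values reflect bidirectional fitting of ELISA-measured MIG against DMSO vehicle, taken 24 h after dosing of a co-culture of human umbilical vein endothelial cells and peripheral blood mononuclear cells.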

[4] = BSK_SAg_PBMCCytotoxicity: PBMC Cytotoxicity Assessment in the BioMAP Diversity Plus: SAg Assay (AID 2283093); conditions: primary human HUVEC with PBMC;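 note: PBMC viability measured as Alamar Blue reduction fluorescence at 546/580 nm; fitted both ways against DMSO so a hit may be loss or gain of signal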;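 for AC50: PBMC superantigen activated with SEB plus TSST-1 one hour after compound addition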
Method in brief: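 Human umbilical vein endothelial cells co-cultured with PBMC; PBMC (75,000/well) pre-treated with compound 1 h, then activated with SEB and TSST-1 (20 ng/mL final each) for 90 h. Alamar Blue added 6 h, fluorescence 546/580 nm; bidirectional fit versus DMSO.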

[5] = read-out: Interleukin-8 (IL8), CXCL8 (gene 3576); assay: BSK_SAg_IL8: BioMAP Diversity Plus: SAg Assay for Interleukin-8 (IL8) Biomarker Activity (AID 2283094); conditions: primary human HUVEC with PBMC; actives raise or lower the signal
Method in brief: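 In this co-culture of human umbilical vein endothelium with peripheral blood mononuclear cells, IL-8 is assayed by ELISA at 24 h. DMSO serves as baseline for bidirectional curve fitting.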

[6] = BSK_SAg_Proliferation: Cell Proliferation Assessment in the BioMAP Diversity Plus: SAg Assay (AID 2283095); conditions: primary human HUVEC with PBMC;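 note: relative cell number as total protein by SRB absorbance in sub-confluent culture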
Method in brief: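 Readout is SRB-stained protein (560 nm) in a primary human HUVEC and PBMC co-culture; sub-confluent cultures are read at 96 h. Activity is fitted bidirectionally using DMSO as baseline.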

[7] = BSK_SAg_SRB: Viability Assessment in the BioMAP Diversity Plus: SAg Assay (AID 2283096); conditions: primary human HUVEC with PBMC;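 note: cells read one day after compound addition; hits may be either gain or loss of signal compared with DMSO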
Method in brief: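 Endothelial/PBMC primary human co-culture; compound 24 h; fix 10% TCA, stain 0.1% SRB, A560; protein content as cytotoxicity proxy; bidirectional curve fit, DMSO = baseline.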

[8] = target: human CYP19A1, CYP19A1 (gene 1588) (UniProt P11511); assay: NVS_ADME_hCYP19A1: NovaScreen (NVS) CYP450-related Enzyme Activity (ADME) Assay for human CYP19A1 (AID 2283098; active = hit-call score of the fitted dose curve at least 0.9, where 1 is the maximum;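 for AC50: potency for inhibitors seen as loss of fluorescent enzyme signal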)
Method in brief: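 Cell-free enzyme assay with recombinant protein and a specific fluorogenic substrate, read by fluorescence intensity 0.5 h after dosing. Primary screen ran in duplicate at 10 uM; actives were retested in concentration series. Loss of signal versus acetonitrile baseline.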

[9] = target: human CYP2A6, CYP2A6 (gene 1548) (UniProt P11509); assay: NVS_ADME_hCYP2A6: NovaScreen (NVS) CYP450-related Enzyme Activity (ADME) Assay for human CYP2A6 (AID 2283099; active = hit-call score of the fitted dose curve at least 0.9, where 1 is the maximum)
Method in brief: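 Cell-free fluorescence readout of recombinant human CYP2A6 expressed in insect cells, read 0.5 h after dosing; loss of signal versus acetonitrile negative control. Primary screen in duplicate at 10 uM; actives re-run in concentration-response up to 20 uM.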

[10] = target: human CYP1A1, CYP1A1 (gene 1543) (UniProt P04798); assay: NVS_ADME_hCYP1A1: NovaScreen (NVS) CYP450-related Enzyme Activity (ADME) Assay for human CYP1A1 (AID 2283100; active = hit-call score of the fitted dose curve at least 0.9, where 1 is the maximum)
Method in brief: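 Cell-free fluorescence assay of recombinant human CYP1A1 activity with a specific substrate, read 1 h after dosing. Compounds were screened in duplicate at 10 uM, then hits tested in concentration-response up to 20 uM; acetonitrile served as baseline.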

Measured: AC50

Sequence of E-selectin (Homo sapiens) (P16581 whole entry, looked up): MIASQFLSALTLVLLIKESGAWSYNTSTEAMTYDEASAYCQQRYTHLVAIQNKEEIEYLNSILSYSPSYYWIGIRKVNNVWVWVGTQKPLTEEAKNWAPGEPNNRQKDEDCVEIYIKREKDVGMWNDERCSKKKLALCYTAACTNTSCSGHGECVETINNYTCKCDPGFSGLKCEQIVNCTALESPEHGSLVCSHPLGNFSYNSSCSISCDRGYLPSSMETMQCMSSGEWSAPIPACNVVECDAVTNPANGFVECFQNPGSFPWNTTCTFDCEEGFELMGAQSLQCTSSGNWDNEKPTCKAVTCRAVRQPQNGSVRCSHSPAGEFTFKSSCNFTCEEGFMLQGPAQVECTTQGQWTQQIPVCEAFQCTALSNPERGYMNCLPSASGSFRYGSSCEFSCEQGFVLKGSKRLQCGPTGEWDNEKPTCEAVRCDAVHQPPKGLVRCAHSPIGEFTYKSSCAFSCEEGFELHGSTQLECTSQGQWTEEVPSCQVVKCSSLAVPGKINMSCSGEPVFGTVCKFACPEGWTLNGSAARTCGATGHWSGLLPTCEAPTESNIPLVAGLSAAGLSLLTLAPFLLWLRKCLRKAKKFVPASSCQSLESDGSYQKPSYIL
Sequence of human CYP1A1, CYP1A1 (gene 1543) (P04798 whole entry, looked up): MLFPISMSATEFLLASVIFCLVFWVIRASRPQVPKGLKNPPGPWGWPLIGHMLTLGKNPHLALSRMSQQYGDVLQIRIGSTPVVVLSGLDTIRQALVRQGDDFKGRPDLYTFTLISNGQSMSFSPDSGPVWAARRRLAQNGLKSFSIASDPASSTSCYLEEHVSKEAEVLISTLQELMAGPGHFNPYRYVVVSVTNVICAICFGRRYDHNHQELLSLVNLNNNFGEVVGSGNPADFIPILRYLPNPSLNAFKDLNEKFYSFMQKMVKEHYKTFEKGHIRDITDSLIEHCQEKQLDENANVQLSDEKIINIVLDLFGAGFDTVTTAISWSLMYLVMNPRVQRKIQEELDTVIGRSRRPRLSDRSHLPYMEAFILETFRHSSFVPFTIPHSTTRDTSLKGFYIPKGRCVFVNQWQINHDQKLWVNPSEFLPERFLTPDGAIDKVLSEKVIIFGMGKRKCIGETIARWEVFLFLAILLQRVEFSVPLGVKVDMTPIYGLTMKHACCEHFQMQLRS
Sequence of human CYP19A1, CYP19A1 (gene 1588) (P11511 whole entry, looked up): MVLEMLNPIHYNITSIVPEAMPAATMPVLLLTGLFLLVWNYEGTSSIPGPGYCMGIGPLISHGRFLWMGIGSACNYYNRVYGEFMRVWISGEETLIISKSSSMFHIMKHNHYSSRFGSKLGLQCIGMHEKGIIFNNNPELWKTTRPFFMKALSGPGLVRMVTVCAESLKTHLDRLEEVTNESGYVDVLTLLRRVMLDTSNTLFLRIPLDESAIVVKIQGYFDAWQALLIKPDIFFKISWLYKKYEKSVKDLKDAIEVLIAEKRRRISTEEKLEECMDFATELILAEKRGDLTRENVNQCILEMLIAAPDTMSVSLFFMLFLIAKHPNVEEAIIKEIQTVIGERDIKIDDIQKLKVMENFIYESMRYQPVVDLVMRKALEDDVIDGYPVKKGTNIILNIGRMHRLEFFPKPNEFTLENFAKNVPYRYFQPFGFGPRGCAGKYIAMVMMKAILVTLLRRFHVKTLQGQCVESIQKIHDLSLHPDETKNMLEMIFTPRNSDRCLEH
Sequence of human CYP2A6, CYP2A6 (gene 1548) (P11509 whole entry, looked up): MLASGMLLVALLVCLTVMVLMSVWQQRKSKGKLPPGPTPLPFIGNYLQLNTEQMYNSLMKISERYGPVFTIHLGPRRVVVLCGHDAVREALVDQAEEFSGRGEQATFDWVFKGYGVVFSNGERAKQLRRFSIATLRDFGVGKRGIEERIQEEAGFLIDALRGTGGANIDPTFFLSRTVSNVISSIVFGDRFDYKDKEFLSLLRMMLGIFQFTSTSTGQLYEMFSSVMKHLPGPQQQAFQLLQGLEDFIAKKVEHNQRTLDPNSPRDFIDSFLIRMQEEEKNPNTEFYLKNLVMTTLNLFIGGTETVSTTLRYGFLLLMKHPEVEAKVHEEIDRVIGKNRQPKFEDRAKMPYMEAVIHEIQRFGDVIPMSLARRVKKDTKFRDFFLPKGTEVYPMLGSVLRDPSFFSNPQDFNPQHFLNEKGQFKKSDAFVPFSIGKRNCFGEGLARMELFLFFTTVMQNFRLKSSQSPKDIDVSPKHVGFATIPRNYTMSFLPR

CC1(c2ccc(Oc3ccccc3)cc2)OC(=O)N(Nc2ccccc2)C1=O (centres undefined)
inactive: [4]
active: [1] 19.8 µM | [2] 15.6 µM | [3] 34.1 µM | [5] 11.8 µM | [6] 16.9 µM | [7] 30.3 µM

COC(=O)c1ccccc1S(=O)(=O)NC(=O)N(C)c1nc(C)nc(OC)n1
not listed: [8] | [9] | [10]
inactive: all other assays above

O=S1OCC2C(CO1)C1(Cl)C(Cl)=C(Cl)C2(Cl)C1(Cl)Cl (centres undefined)
active: [1] 35.5 µM | [2] 36.7 µM | [3] 34.4 µM | [4] 16.1 µM | [5] 36.6 µM | [6] 14.2 µM | [7] 29 µM
inactive: [8]

OCCOc1ccccc1
not listed: [8] | [9] | [10]
inactive: all other assays above

CCCN(CCC)c1c([N+](=O)[O-])cc(C(F)(F)F)cc1[N+](=O)[O-]
inactive: [1] | [3] | [8]
active: [2] 15.4 µM | [4] 15 µM | [5] 24.9 µM | [6] 24.4 µM | [7] 20 µM

N#Cc1c(Cl)c(Cl)c(Cl)c(C#N)c1Cl
inactive: [9]
active: [1] 1.68 µM | [2] 0.959 µM | [3] 1.83 µM | [4] 1.4 µM | [5] 1.74 µM | [6] 0.197 µM | [7] 2.27 µM | [8] 0.192 µM

CNC(=O)CSP(=S)(OC)OC
active: [9] 4.5 µM
not listed: [10]
inactive: all other assays above

O=[N+]([O-])c1c(Cl)c(Cl)c(Cl)c(Cl)c1Cl
active: [2] 20 µM | [6] 31.2 µM
not listed: [9]
inactive: all other assays above

CNC(=O)Oc1ccccc1OC(C)C
not listed: [8] | [9] | [10]
inactive: all other assays above

Oc1ccc(Cl)cc1Cc1ccccc1
active: [1] 34.9 µM [middle of 7 runs] | [2] 32.5 µM [middle of 5 runs] | [3] 36.8 µM [middle of 7 runs] | [4] 27.2 µM [middle of 7 runs] | [5] 31.7 µM [middle of 7 runs] | [7] 29.4 µM [middle of 7 runs] | [8] 3.11 µM and 2.49 µM
inactive: [8] | [10]

CC(C)(C)C(O)/C(=C\c1ccc(Cl)cc1Cl)n1cncn1 (centres undefined)
active: [1] 31.8 µM | [2] 27.3 µM | [5] 32.2 µM | [6] 29.2 µM | [7] 29.9 µM | [8] 4.73 µM | [10] 0.705 µM
inactive: [3] | [4]

CC[C@H](C)[C@H]1O[C@]2(C=C[C@@H]1C)C[C@@H]1C[C@@H](C/C=C(\C)[C@@H](O[C@H]3C[C@H](OC)[C@@H](O[C@H]4C[C@H](OC)[C@@H](O)[C@H](C)O4)[C@H](C)O3)[C@@H](C)/C=C/C=C3\CO[C@@H]4[C@H](O)C(C)=C[C@@H](C(=O)O1)[C@]34O)O2 (tested in a mixture with another compound)
active: [1] 5.58 µM | [2] 5.19 µM | [3] 10.8 µM | [4] 6.1 µM | [5] 4.07 µM | [6] 4.56 µM | [7] 5.54 µM
inactive: [8] | [10]

O=[N+]([O-])/N=C1\NCCN1Cc1ccc(Cl)nc1
not listed: [9] | [10]
inactive: all other assays above

O=C1c2ccccc2C(=O)N1SC(Cl)(Cl)Cl
active: [6] 23.4 µM | [8] 1.01 µM
not listed: [9] | [10]
inactive: all other assays above
